Results: PubChem BioAssay (NCATS)
Records with an inconclusive call do not appear. Where a call stands in place of a potency, no number is given. More than one record can exist for a structure, and the calls need not agree. Calls of active or inactive are those of the source. Unless noted, the call rests on the fitted dose curve; in most records, active means well fitted curve in the direction sought with a large enough effect; inconclusive means small, poorly fitted or top-dose-only effect, or another doubt; inactive means no such curve, though single readings can be large; an effect the other way counts as inactive or inconclusive.

How the values were obtained:
[1] = molecular target: Ubiquitin carboxyl-terminal hydrolase 2 (Homo sapiens) (UniProt O75604); test: qHTS Validation Assay for Inhibitors of Ubiquitin-specific Protease USP2a Using CHOP2 as the Reporter (AID 463106)
Ubiquitin carboxyl-terminal hydrolase 2 (Homo sapiens), sequence (O75604 whole entry, looked up): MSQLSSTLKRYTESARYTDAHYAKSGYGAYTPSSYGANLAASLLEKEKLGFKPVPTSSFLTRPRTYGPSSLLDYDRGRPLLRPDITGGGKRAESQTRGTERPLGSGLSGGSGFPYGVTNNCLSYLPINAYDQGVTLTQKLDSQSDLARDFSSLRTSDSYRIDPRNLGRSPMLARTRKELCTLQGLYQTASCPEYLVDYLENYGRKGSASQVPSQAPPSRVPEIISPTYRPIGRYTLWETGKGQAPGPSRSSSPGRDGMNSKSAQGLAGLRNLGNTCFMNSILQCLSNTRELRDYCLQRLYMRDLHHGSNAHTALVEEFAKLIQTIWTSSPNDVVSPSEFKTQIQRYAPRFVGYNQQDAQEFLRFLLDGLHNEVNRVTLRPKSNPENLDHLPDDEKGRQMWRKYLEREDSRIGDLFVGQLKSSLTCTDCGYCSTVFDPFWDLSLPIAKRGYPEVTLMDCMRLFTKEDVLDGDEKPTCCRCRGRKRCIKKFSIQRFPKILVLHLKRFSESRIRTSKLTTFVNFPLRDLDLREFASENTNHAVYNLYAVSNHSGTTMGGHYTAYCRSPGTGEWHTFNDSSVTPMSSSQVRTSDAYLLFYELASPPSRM
In short: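 10nM USP2 core + cpd, 30min RT; add 25nM Ub-CHOP2/25nM substrate; 60min RT; FI 485/531nm. Buffer Tris pH 8.0, CaCl2, BME, CHAPS. Norm. to NEM = 100% inhibition; time-zero read flags fluorescent artifacts.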

[2] = molecular target: DNA polymerase III PolC-type (Bacillus subtilis (strain 168)) (UniProt P13267); test: qHTS Validation Assay for the Inhibitors of DNA Replication in Gram-Positive Bacteria (AID 485295);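 further: reconstituted holoenzyme with PolC plus beta clamp SSB and primase; PicoGreen fluorescence of double-stranded DNA made on primed circular M13 template; series mostly up to about 57 µM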
DNA polymerase III PolC-type (Bacillus subtilis (strain 168)), sequence (P13267 whole entry, looked up): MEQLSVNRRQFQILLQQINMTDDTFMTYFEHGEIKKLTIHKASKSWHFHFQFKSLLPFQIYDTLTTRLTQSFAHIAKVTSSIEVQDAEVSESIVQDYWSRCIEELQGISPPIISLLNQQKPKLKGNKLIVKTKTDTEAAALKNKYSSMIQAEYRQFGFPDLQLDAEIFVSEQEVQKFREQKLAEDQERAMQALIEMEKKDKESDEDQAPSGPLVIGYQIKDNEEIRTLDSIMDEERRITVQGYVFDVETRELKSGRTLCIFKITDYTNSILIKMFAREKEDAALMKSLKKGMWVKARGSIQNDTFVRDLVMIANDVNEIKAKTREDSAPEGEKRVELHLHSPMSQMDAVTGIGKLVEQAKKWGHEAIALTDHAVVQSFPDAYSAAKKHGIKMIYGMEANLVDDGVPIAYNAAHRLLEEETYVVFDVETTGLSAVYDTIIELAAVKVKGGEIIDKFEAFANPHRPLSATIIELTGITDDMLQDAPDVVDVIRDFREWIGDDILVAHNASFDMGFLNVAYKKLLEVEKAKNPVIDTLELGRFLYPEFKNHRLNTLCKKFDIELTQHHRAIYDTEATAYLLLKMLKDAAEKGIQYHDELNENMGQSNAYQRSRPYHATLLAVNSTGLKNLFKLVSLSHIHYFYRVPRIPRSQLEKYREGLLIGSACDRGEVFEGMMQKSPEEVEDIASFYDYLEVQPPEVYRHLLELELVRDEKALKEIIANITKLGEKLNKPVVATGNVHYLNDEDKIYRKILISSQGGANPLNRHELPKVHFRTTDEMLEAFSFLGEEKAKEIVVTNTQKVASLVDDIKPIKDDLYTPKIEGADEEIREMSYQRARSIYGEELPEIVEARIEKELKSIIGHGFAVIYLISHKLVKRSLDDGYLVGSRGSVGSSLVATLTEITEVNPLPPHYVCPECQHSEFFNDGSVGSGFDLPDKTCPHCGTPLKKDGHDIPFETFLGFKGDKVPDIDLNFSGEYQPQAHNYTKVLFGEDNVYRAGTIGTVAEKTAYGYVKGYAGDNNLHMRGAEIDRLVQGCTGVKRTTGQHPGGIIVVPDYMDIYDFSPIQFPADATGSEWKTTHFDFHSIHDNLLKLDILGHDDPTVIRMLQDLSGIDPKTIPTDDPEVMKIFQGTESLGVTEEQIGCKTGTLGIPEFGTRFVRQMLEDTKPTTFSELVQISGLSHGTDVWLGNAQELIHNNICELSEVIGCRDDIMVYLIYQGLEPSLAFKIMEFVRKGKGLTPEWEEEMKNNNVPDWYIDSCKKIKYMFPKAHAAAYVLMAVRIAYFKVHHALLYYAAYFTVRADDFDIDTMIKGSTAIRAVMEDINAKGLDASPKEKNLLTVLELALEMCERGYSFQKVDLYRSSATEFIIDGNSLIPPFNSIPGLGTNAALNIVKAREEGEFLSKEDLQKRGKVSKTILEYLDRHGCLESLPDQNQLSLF
In short: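 Double-stranded DNA product detected by PicoGreen fluorescence after EDTA quench. Compound incubated with B. subtilis holoenzyme (PolC, beta subunit, SSB, primase) before substrate addition; primed replication of M13Gori with dNTPs and NTPs at room temperature; DMSO defines 0% inhibition.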

[3] = molecular target: Tumor susceptibility gene 101 protein (Homo sapiens) (UniProt Q99816); test: qHTS Validation Assay for Iinhibitors of HIV-1 Budding by Blocking the Interaction of PTAP/TSG101 (AID 485342; calls by dose curve)
Tumor susceptibility gene 101 protein (Homo sapiens), sequence (Q99816 whole entry, looked up, the tested form may be a part): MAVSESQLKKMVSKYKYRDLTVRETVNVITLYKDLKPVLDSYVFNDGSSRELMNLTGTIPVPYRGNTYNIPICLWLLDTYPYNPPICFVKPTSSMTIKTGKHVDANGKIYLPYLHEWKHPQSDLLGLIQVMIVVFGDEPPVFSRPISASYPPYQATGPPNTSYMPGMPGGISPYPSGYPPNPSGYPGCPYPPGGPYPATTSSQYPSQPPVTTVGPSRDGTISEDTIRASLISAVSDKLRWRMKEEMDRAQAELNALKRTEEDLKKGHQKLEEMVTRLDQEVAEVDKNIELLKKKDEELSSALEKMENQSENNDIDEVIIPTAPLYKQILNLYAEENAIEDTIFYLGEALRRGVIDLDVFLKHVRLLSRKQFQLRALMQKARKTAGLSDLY
In short: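 Fluorescence polarization of 50 nM FITC-PTAP peptide bound to 10 uM Tsg101 binding domain was read after 20 min room-temperature incubation with compounds, in 10 mM HEPES pH 7.5, 0.15 M NaCl, 0.01% Tween 20.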

[4] = molecular target: Beta-2 adrenergic receptor (Homo sapiens) (UniProt P07550); test: qHTS validation assay of beta-arrestin-biased ligands of beta2-adrenergic receptor (AID 485366)
Beta-2 adrenergic receptor (Homo sapiens), sequence (P07550 whole entry, looked up): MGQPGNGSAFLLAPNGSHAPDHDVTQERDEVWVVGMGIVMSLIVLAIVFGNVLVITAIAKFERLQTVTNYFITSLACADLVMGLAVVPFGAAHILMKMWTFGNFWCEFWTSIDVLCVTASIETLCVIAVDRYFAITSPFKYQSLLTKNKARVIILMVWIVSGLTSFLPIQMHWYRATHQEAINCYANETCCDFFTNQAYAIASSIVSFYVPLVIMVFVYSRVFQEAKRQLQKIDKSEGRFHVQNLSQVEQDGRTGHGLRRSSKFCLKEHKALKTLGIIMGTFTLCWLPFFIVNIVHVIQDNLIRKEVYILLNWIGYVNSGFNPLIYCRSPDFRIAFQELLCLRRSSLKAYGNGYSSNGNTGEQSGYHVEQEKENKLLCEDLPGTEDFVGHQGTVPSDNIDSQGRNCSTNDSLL
In short: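 Tango cells expressing recombinant beta2-AR and beta-arrestin with tTA-driven luciferase, in DMEM with 1% FBS. Compounds were titrated up to 46 microM for 18 hr at 37 degrees C. Luminescence was read 15 min after substrate; curves were fitted and class-assigned.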

[5] = molecular target: ATP-dependent 6-phosphofructokinase (Trypanosoma brucei brucei) (UniProt O15648); test: qHTS Validation Assay to Find Inhibitors of T. brucei phosphofructokinase (AID 485368)
ATP-dependent 6-phosphofructokinase (Trypanosoma brucei brucei), sequence (O15648 whole entry, looked up): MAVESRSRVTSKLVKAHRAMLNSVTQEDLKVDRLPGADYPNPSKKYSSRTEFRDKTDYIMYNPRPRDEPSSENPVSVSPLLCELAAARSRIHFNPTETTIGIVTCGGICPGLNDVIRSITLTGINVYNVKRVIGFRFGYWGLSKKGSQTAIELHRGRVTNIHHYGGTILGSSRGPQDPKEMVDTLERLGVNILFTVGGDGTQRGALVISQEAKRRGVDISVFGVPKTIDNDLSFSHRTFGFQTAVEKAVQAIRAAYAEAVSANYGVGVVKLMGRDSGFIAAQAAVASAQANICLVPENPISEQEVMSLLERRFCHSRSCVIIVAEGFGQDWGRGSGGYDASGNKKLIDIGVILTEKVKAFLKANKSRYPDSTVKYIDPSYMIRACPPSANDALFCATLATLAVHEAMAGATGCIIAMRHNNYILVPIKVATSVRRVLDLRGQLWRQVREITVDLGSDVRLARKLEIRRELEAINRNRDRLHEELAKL
In short: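 Activity was read as ADP production by luminescence (ADP-Glo) after 45 min at room temperature. The enzyme was 1.25nM PFK in 0.1M TEA pH 8.0 with 0.5 mM F6P, 0.1mM ATP and 5 mM MgCl2. Compounds were titrated up to 57 uM and % activity normalized to no-enzyme and full-enzyme controls.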

[6] = molecular target: Thioredoxin reductase 1, cytoplasmic (Rattus norvegicus) (UniProt O89049); test: qHTS Assay for Substrates of Mammalian Selenoprotein Thioredoxin Reductase 1 (TrxR1) (AID 488772);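 further: NADPH fluorescence in the first read after selenite addition and not the 8 min delta; series mostly up to about 57 µM; a drop in NADPH fluorescence below the no-compound background marks a TrxR1 substrate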
Thioredoxin reductase 1, cytoplasmic (Rattus norvegicus), sequence (O89049 whole entry, looked up): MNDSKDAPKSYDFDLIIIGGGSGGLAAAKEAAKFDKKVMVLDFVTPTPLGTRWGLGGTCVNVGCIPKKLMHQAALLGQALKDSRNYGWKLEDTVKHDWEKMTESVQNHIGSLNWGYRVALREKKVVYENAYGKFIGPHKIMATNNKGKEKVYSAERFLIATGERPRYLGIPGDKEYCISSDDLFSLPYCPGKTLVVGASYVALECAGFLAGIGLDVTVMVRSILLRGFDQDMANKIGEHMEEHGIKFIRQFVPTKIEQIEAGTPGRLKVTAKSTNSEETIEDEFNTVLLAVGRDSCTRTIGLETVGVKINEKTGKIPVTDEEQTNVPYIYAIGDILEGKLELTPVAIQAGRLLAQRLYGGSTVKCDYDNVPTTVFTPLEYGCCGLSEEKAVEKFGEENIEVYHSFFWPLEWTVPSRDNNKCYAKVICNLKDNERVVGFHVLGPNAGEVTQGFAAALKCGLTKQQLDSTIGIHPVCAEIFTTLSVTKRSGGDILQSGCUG
In short: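 Quantitative HTS in Tris-HCl buffer at pH 7.5 with EDTA and Tween-20, using rat TrxR1, 400 uM NADPH and 400 uM selenite (final). A fall in initial NADPH fluorescence relative to background marked substrate behaviour.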

[7] = molecular target: Thioredoxin reductase 1, cytoplasmic (Rattus norvegicus) (UniProt O89049); test: qHTS Assay for Inhibitors of Mammalian Selenoprotein Thioredoxin Reductase 1 (TrxR1) (AID 488773); conditions: Potency: inhibition;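 further: drop in NADPH fluorescence over an 8 min run after selenite addition; series mostly up to about 57 µM; nearly all actives have a fitted effect of over 40% in size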
In short: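 Steps: enzyme (90 nM) plus NADPH (400 uM final), 5 min at ~22 deg C; compound added, 15 min; selenite (400 uM final) added; fluorescence followed for 8 min. Concentration-response curves derived from the normalized delta values.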

[8] = molecular target: Flap endonuclease 1 (Homo sapiens) (UniProt P39748); test: qHTS Validation Assay for the Inhibitors of Human Flap endonuclease 1 (FEN1) (AID 488816)
In short: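 Readings taken at 0 and 15 min after starting the reaction with 50 nM (final) substrate supplied the signal. Compounds had first sat with 10 nM FEN1 reagent for 15 min at room temperature. Values come from Hill-equation concentration-response fits.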

[9] = molecular target: M-phase phosphoprotein 8 (Homo sapiens) (UniProt Q99549); test: qHTS Validation Assay for Inhibitors for MPP8 Chromodomain Interactions with Methylated Histone Tails (AID 488949); further: nearly all actives have a fitted effect of over 55% in size; further: potency means the concentration at half of the fitted maximal effect
M-phase phosphoprotein 8 (Homo sapiens), sequence (Q99549 whole entry, looked up): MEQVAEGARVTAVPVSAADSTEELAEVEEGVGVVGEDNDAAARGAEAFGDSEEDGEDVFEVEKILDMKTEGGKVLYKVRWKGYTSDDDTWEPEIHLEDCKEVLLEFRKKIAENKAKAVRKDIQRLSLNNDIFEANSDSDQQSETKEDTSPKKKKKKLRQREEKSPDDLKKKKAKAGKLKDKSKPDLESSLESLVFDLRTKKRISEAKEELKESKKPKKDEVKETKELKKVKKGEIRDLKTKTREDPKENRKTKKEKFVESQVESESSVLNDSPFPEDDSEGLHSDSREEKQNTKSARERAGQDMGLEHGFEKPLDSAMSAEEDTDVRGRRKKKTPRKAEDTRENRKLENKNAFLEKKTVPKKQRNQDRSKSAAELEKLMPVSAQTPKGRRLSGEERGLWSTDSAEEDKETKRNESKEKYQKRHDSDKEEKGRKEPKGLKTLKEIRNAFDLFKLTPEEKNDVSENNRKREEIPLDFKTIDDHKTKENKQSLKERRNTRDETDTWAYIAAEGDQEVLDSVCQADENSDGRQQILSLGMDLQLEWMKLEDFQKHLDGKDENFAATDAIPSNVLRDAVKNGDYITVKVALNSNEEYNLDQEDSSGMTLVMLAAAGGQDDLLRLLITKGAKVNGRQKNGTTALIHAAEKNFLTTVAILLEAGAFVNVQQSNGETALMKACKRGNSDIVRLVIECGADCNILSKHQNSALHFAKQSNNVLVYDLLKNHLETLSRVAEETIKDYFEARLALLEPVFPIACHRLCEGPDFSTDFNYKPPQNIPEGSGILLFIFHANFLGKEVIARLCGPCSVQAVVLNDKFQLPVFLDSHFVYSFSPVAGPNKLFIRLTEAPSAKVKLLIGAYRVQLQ
In short: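 AlphaScreen proximity signal from streptavidin donor and Ni-chelate acceptor beads (10 ug/mL each) reported binding of MPP8 to trimethyl-K9 H3(1-18) peptide, both at 50 nM. The complex formed 30 min before a 30 min compound exposure at room temperature, in PBS pH 7.4.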

[10] = molecular target: Chromobox protein homolog 1 (Homo sapiens) (UniProt P83916); test: qHTS Validation Assay for Inhibitors of HP1-beta Chromodomain Interactions with Methylated Histone Tails (AID 488953); further: nearly all actives have a fitted effect of over 50% in size; further: potency means the concentration at half of the fitted maximal effect
Chromobox protein homolog 1 (Homo sapiens), sequence (P83916 whole entry, looked up): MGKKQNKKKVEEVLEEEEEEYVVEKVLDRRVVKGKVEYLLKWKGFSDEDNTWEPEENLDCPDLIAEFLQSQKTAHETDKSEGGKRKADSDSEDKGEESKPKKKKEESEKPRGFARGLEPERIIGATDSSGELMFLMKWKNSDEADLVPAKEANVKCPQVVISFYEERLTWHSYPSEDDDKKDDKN
In short: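 50 nM HP1-beta + 50 nM biotin-H3(1-18)K9me3, PBS pH 7.4, 0.01% Tween-20, 30 min RT; compound added, 30 min RT; AlphaScreen beads 10 ug/mL final, 30 min dark; luminescence read.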

[11] = molecular target: Methanococcus maripaludis chaperonin (MmCpn) (UniProt Q6LX38); test: High-Throughput Screening for Modulators of Cytosolic Chaperonin Activity: MmCpn Primary Screen (AID 488978);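 further: 50 nM MmCpn enzyme hydrolysing 30 µM ATP at 37 °C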
In short: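 ATPase activity of 50 nM MmCpn was assayed with 30 uM ATP, 10 minutes at 37C, after a 5 min compound preincubation at room temperature. ADP production was read as HTRF emission at 590 and 665 nm.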

[12] = Cytometric Cell-Based qHTS for Inhibitors of the mTORC1 Signaling Pathway in MEF (Tsc2-/-, p53-/-) Cells (AID 2660);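 further: percent of cells above a phospho-rpS6 to PI ratio cutoff in each well; series mostly up to about 38 µM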
In short: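 Tsc2-/-, p53-/- MEFs (empty vector) exposed to compound 24 h at 37 C, fixed, stained with Alexa-488 anti-phospho-rpS6 Ser235/236 and propidium iodide. Acumen laser scanning; phospho-S6/PI ratio thresholded against 7.5 nM rapamycin, reported as % positive cells.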

[13] = High Content Imaging Cell-Based qHTS for Inhibitors of the mTORC1 Signaling Pathway in MEF Cells (AID 2667); further: potency means the concentration at half of the fitted maximal effect
In short: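 Immunofluorescence for rpS6 phosphorylation in MEFs of Tsc2-/-, p53-/- background rescued with WT Tsc2. Compound exposure lasted 24 hrs. Inhibition was scored against rapamycin-treated control wells.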

[14] = Cytometry Cell-Based qHTS for Inhibitors of the mTORC1 Signaling Pathway in MEF cells (AID 2668); further: potency means the concentration at half of the fitted maximal effect
In short: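 Phospho-rpS6 (Ser235/236) immunofluorescence over PI signal, scored as % positive cells using thresholds from 7.5 nM rapamycin and DMSO wells, after 24 h compound exposure of WT-Tsc2-rescued Tsc2-/-, p53-/- MEFs. PI cell count recorded for viability.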

[15] = Validation screen for small molecules that induce DNA re-replication in MCF 10A normal breast cells (AID 463097); further: nearly all actives have a fitted effect of over 60% in size; further: potency means the concentration at half of the fitted maximal effect
In short: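 Read-out is Hoechst total nuclear intensity by fluorescence scanning imager, flagging increased high-DNA-content nuclei. Compounds were incubated with MCF 10A cells for 48 hr (37 C, 5% CO2) before 40 min staining.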

[16] = qHTS Validation Assay to Find Inhibitors of Chronic Active B-Cell Receptor Signaling (AID 485345; active means well fitted curve in the direction sought with a large enough effect in the main read-out, with a control signal flat, not every such curve was filed as active)
In short: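 Read-out: ratio of filter-corrected green (IkappaBalpha fusion) to red (native) luciferase signal in doxycycline-induced TMD8 cells after 4 h at 37C. Titration spanned 46 uM–3 nM; Data were normalised to basal cells and 10 uM MG-132 wells.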

[17] = Quantitative high throughput screen for delayed death inhibitors of the malarial parasite plastid, 96 hour incubation (AID 488745); further: nearly all actives have a fitted effect of over 70% in size; further: potency means the concentration at half of the fitted maximal effect
In short: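 Infected erythrocytes were added to compound in Albumax-supplemented RPMI 1640 at 0.1% parasitemia and 2% hematocrit (final), incubated 96 h at 37 C under 5% CO2, then luciferase reagent was added and luminescence measured.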

[18] = Quantitative high throughput screen for delayed death inhibitors of the malarial parasite plastid, 48 hour incubation (AID 488752); further: nearly all actives have a fitted effect of over 65% in size; further: potency means the concentration at half of the fitted maximal effect
In short: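 Readout is firefly luciferase luminescence from a reporter integrated into the parasite genome, with lower signal taken as inhibited growth. Infected red cells (0.1% parasitemia, 2% hematocrit final) are cultured with compound for one 48 h cycle at 37 C.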

[19] = High Content Imaging Cell-Based qHTS for Inhibitors of the mTORC1 Signaling Pathway in MEF (Tsc2-/-, p53-/-) Cells (AID 2666);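 further: percent of cells scored positive for phospho-rpS6 Ser235/236 immunostaining by imaging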; further: potency means the concentration at half of the fitted maximal effect
In short: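 Cells were plated, dosed with compound after 24 hrs, and incubated another 24 hrs at 37 degree Celsius. Fixed cells were immunostained for phospho-rpS6 Ser235/236 and counterstained, and the normalized signal was scored as % active cells against rapamycin and DMSO controls.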

Row | SMILES | Potency [1] | Potency [2] | outcome [3] | outcome [4] | Potency [5] | outcome [6] | Potency [7] | Potency [8] | Potency [9] | Potency [10] | outcome [11] | outcome [12] | Potency [13] | Potency [14] | Potency [15] | outcome [16] | Potency [17] | Potency [18] | Potency [19]
1 | COc1cc([C@@H]2c3cc4c(cc3[C@H](O)C3COC(=O)[C@@H]32)OCO4)cc(OC)c1OC (stereo partly drawn) | inactive | inactive | inactive | inactive | inactive | inactive | inactive | inactive | inactive | inactive | inactive | – | – | – | – | – | – | – | –
2 | NC(=Nc1ccccc1)NC(=O)c1nc(Cl)c(N)nc1N | inactive | inactive | inactive | inactive | – | – | inactive | inactive | inactive | inactive | inactive | inactive | inactive | inactive | 14.1 µM (active) | – | – | – | –
3 | NOCC(=O)O | inactive | inactive | inactive | inactive | inactive | inactive | inactive | – | inactive | inactive | inactive | inactive | inactive | inactive | inactive | – | – | – | –
4 | CCCn1c(=O)c2c(ncn2C)n(CCC)c1=O | – | – | inactive | inactive | – | inactive | inactive | inactive | inactive | inactive | inactive | inactive | inactive | inactive | inactive | inactive | inactive | inactive | –
5 | Cc1ccc([N+](=O)[O-])cc1S(=O)(=O)N(C)C | inactive | – | inactive | inactive | – | – | inactive | inactive | inactive | inactive | inactive | inactive | inactive | inactive | inactive | – | inactive | inactive | –
6 | CC(C)NCC(O)COc1ccc(CC(N)=O)cc1 (stereo not drawn) | inactive | inactive | inactive | – | – | inactive | inactive | – | – | inactive | inactive | – | inactive | inactive | inactive | inactive | – | inactive | inactive
7 | C=C1C[C@@]23CC[C@H]4[C@@](C)(CCC[C@@]4(C)C(=O)OC4OC(CO)C(O)C(O)C4O)[C@@H]2CC[C@]1(OC1OC(CO)C(O)C(O)C1OC1OC(CO)C(O)C(O)C1O)C3 (stereo partly drawn) | inactive | inactive | inactive | inactive | – | inactive | inactive | inactive | inactive | 0.006 µM (active) | inactive | inactive | inactive | inactive | – | – | – | – | –
8 | Nc1nc2ccc(Cl)cc2c2nc(-c3ccco3)nn12 | inactive | inactive | inactive | – | inactive | inactive | – | – | – | – | inactive | – | – | – | – | – | inactive | inactive | inactive
9 | CN(C)S(=O)(=O)c1ccc2c(c1)/C(=C/c1cc3c([nH]1)CCCC3)C(=O)N2 | inactive | inactive | inactive | – | inactive | inactive | – | inactive | 17.8 µM (active) and inactive | – | inactive | – | inactive | – | – | – | – | – | inactive
10 | COc1ccc(NC(=O)c2ccc(-c3ccc(-c4noc(C)n4)cc3C)cc2)cc1N1CCN(C)CC1 | inactive | inactive | inactive | inactive | – | inactive | inactive | inactive | 15.8 µM (active) | 31.6 µM (active) | inactive | – | 5.85 µM (active) | 5.85 µM (active) | 12.6 µM (active) | – | 4.65 µM (active) | 3.7 µM (active) | 16.5 µM (active)
11 | O=C(O)Cc1c[nH]c2ccc(O)cc12 | inactive | inactive | inactive | – | inactive | inactive | – | – | inactive | inactive | inactive | inactive | inactive | inactive | inactive | – | – | – | –
12 | O=C1Cc2c([nH]c3ccc(Br)cc23)-c2ccccc2N1 | inactive | inactive | inactive | inactive | – | inactive | – | inactive | inactive | – | inactive | – | inactive | – | 6.31 µM (active) | – | – | – | –
13 | CN1CC(O)C(O)C(O)C1CO (stereo not drawn) | inactive | inactive | inactive | inactive | inactive | inactive | – | inactive | inactive | inactive | inactive | inactive | inactive | inactive | – | inactive | – | – | –
14 | O=C(N[C@@H](Cc1ccccc1)C(=O)CCl)OCc1ccccc1 | inactive | inactive | – | inactive | – | inactive | – | inactive | inactive | inactive | inactive | – | 5.21 µM (active) | – | 2.82 µM (active) | – | – | inactive | –
15 | CCC1(O)CC2CN(CCc3c([nH]c4ccccc34)[C@@](C(=O)OC)(c3cc4c(cc3OC)N(C)C3[C@]45CCN4CC=C[C@@](CC)([C@@H](OC(C)=O)[C@]3(O)C(=O)OC)[C@H]45)C2)C1 (stereo partly drawn) | inactive | inactive | inactive | – | inactive | – | – | inactive | – | – | inactive | – | – | – | 0.0501 µM (active) | – | 0.522 µM (active) | 0.586 µM (active) | –
16 | C=C1C(=O)O[C@@H]2[C@H]3O[C@]3(C)CCC=C(C)CC[C@@H]12 | inactive | inactive | inactive | inactive | inactive | – | – | inactive | inactive | inactive | inactive | – | inactive | – | 14.1 µM (active) | – | – | inactive | inactive
17 | COC(=O)[C@H](NC(=O)c1cc(-c2ccccc2)nc2ccccc12)c1ccccc1 | inactive | inactive | – | inactive | inactive | inactive | – | – | – | inactive | inactive | – | inactive | inactive | inactive | – | inactive | – | –
